# Data published in PubChem BioAssay (NCI).
# The panel holds about 83,000 compounds, 20% with a hit somewhere; the sample as a whole holds those more often.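 Growth was measured after 48 h exposure to one concentration of compound in 96-well plates. Values under 10 count as active.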 A number with no mark means an inactive call. Active and inactive are the calls of the source.
# Experiments:
# Test in all cases: NCI-60 one-dose screen, 48 h (100 = growth as untreated, 0 = no growth, -100 = all killed)
# Conditions in all cases: 10 µM
# SK-MEL-2 melanoma = test system: SK-MEL-2 melanoma
# SN12C renal = test system: SN12C renal
# UO-31 renal = test system: UO-31 renal
# TK-10 renal = test system: TK-10 renal
# ACHN renal = test system: ACHN renal
# CAKI-1 renal = test system: CAKI-1 renal
# A498 renal = test system: A498 renal
# MOLT-4 leukemia = test system: MOLT-4 leukemia
# SR leukemia = test system: SR leukemia
# RPMI-8226 leukemia = test system: RPMI-8226 leukemia
# OVCAR-8 ovarian = test system: OVCAR-8 ovarian
# OVCAR-5 ovarian = test system: OVCAR-5 ovarian
# OVCAR-4 ovarian = test system: OVCAR-4 ovarian
# SK-OV-3 ovarian = test system: SK-OV-3 ovarian
# IGROV1 ovarian = test system: IGROV1 ovarian
# OVCAR-3 ovarian = test system: OVCAR-3 ovarian
# HS 578T breast = test system: HS 578T breast
# NCI/ADR-RES ovarian = test system: NCI/ADR-RES ovarian
# EKVX NSCLC = test system: EKVX NSCLC
# CCRF-CEM leukemia = test system: CCRF-CEM leukemia
SMILES,growth (SK-MEL-2 melanoma),growth (SN12C renal),growth (UO-31 renal),growth (TK-10 renal),growth (ACHN renal),growth (CAKI-1 renal),growth (A498 renal),growth (MOLT-4 leukemia),growth (SR leukemia),growth (RPMI-8226 leukemia),growth (OVCAR-8 ovarian),growth (OVCAR-5 ovarian),growth (OVCAR-4 ovarian),growth (SK-OV-3 ovarian),growth (IGROV1 ovarian),growth (OVCAR-3 ovarian),growth (HS 578T breast),growth (NCI/ADR-RES ovarian),growth (EKVX NSCLC),growth (CCRF-CEM leukemia)
CCCCC1(O)CCCCC1,112%,103%,99.1%,94.3%,101%,96.1%,115%,93.5%,92.6%,101%,104%,112%,115%,112%,114%,106%,98.1%,107%,–,–
Cc1ccc(N=Nc2ccccc2)cc1,97.6%,–,94.8%,95.1%,107%,96.4%,104%,95.5%,–,100%,106%,99.7%,108%,89.4%,102%,105%,103%,102%,94.8%,99%
Cc1ccc(C(SCC(N)C(=O)O)(c2ccc(C)cc2)c2ccc(C)cc2)cc1 (stereo not given),-52.1% (active),–,25.3%,–,60.3%,–,46.3%,7.71% (active),–,-36.6% (active),7.22% (active),38.6%,47.8%,26%,–,-42.6% (active),-15.3% (active),57.8%,-8.36% (active),6.77% (active)
O=C(CI)OCC(COC(=O)CI)OC(=O)CI,83.1%,76.8%,-89.8% (active),78.9%,11.2%,-17.6% (active),108%,44.4%,-12.9% (active),50.9%,97.9%,104%,64%,119%,-57.1% (active),72.2%,97.4%,95.6%,–,–
COc1ccc(-c2cc(-c3ccc(Cl)cc3)nc(SCCCC(=O)NO)n2)cc1,0.495% (active),–,-40.9% (active),13.8%,2.98% (active),–,-19% (active),9.27% (active),22.8%,–,8.07% (active),24.5%,18.2%,5.99% (active),2.96% (active),-1.93% (active),37.9%,-33.6% (active),-19.2% (active),–
CCCCCCCCCCOC(c1ccccc1)c1ccccc1,73.5%,–,75.6%,85.1%,88.8%,–,109%,84.5%,93.7%,96%,103%,–,99.8%,96.6%,73.7%,99.5%,99.7%,86.1%,90.4%,93.7%
COc1ccc(-c2nn(-c3cccc(Cl)c3)cc2-c2cc(-c3cccs3)[nH]c(=S)n2)cc1,71.3%,–,24.3%,66.7%,48.4%,12.5%,–,21.9%,32.6%,–,48.3%,83.1%,60.4%,83%,50.7%,57.8%,62.7%,47.4%,44.6%,39.5%
CCN(CC)CCNc1ccc(C)c2sc3cc(Cl)ccc3c(=O)c12,36.5%,–,26.9%,50.6%,28.1%,–,53.5%,1.35% (active),-30.4% (active),-4.34% (active),45.9%,64.3%,52.1%,64.2%,20.4%,–,43.3%,51.1%,71.3%,–
COc1ccc2c(c1)C(=O)/C(=C/c1ccc([N+](=O)[O-])o1)O2,-68.7% (active),-30.4% (active),-91.9% (active),-93.1% (active),-80.9% (active),-69.8% (active),-50.5% (active),-37.2% (active),2.34% (active),-3.06% (active),-71.6% (active),-52.2% (active),-87% (active),48.7%,-66.3% (active),-84.5% (active),17.8%,13.4%,–,3.49% (active)
NS(=O)(=O)c1ccc(Br)cc1,101%,–,97.1%,90.4%,107%,95.3%,115%,92.7%,106%,108%,105%,97.6%,104%,80.8%,100%,114%,110%,97.7%,90.3%,104%
CCOC(=O)N/N=C/c1ccc(OC)c(OC)c1,115%,99.2%,106%,123%,106%,110%,107%,107%,–,102%,102%,112%,110%,114%,110%,128%,–,116%,–,91.4%
CCn1c(SCc2ccc(C)cc2)nnc1-c1nn(-c2ccc(Cl)cc2Cl)c(-c2ccc(Cl)cc2)c1C,4.93% (active),–,9.59% (active),18.1%,2.32% (active),40.5%,18.9%,2.46% (active),6.14% (active),-3.78% (active),12.9%,26.8%,16.9%,-7.12% (active),30.8%,15.8%,38.4%,52.1%,10.4%,–
COc1cc2c(Nc3ccc(-c4ccc(N)cc4)cc3)ncnc2c(OC)c1OC,18.5%,–,22.7%,–,32.1%,3.89% (active),43.4%,19.8%,–,39.5%,41.2%,40.1%,51.4%,36.1%,22.5%,41.4%,70.6%,48.9%,59.2%,23.3%
c1cncc(-c2csc(-c3c[nH]c4ccccc34)n2)c1,97.3%,–,66.5%,125%,88%,88.3%,–,79.8%,70%,–,95.8%,95.6%,79.1%,79.3%,68.8%,85.6%,–,94.7%,50.6%,–
